Screens (PubChem BioAssay)
A selection: hits, their analogues and other compounds. The true share with any hit is near 13%.
USP30 inh: blocks human USP30 ubiquitin-rhodamine cleavage; Q70CQ3; purified USP30, Ub-rhodamine cleavage fluorescence; inhibition, % at 25 µM; actives 5.3% (n = 47,000)
Target sequence (Q70CQ3 whole entry, looked up): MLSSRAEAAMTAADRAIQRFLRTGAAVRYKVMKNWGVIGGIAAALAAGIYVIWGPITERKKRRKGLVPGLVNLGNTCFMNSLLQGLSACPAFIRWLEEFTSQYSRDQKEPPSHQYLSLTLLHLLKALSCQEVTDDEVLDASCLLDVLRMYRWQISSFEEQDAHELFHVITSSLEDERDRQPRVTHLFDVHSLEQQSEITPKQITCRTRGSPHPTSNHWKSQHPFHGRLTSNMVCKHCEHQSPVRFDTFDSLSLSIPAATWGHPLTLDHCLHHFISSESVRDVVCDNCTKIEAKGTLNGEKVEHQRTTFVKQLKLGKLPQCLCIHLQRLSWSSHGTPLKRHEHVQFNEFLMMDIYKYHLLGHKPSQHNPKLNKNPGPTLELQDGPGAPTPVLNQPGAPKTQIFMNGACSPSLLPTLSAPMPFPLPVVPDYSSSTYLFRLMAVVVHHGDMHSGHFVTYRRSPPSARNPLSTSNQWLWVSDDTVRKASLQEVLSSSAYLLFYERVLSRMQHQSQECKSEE
USP8 inh: blocks human USP8 ubiquitin-rhodamine cleavage | P40818 | purified USP8, Ub-rhodamine cleavage fluorescence, 30 min | inhibition, % at 20 µM | actives 4.2% (n = 47,000)
USP10 inh: blocks human USP10 ubiquitin-rhodamine cleavage; Q14694; purified USP10, Ub-rhodamine fluorescence, 60 min; inhibition, % at 20 µM; actives 1.1% (n = 47,000); AID 1645856
OTUD3 inh: inhibitors of human OTUD3 deubiquitinase; inhibition, % at 25 µM; Q5T2D3; purified OTUD3, Ub-rhodamine fluorescence, 2 h; AID 1645858; actives 0.7% (n = 47,000)
USP28 block: inhibitors of human USP28 deubiquitinase. purified USP28, Ub-rhodamine cleavage fluorescence, 30 min. inhibition, % at 25 µM. actives 3% (n = 47,000). AID 1645857
USP17 block: human USP17-like deubiquitinase inhibition | purified USP17, Ub-rhodamine cleavage fluorescence, 3 h | inhibition, % at 50 µM | actives 6.5% (n = 47,000) | AID 1645855
Starred values were filed as active, the others as inactive; i = inactive; nt = no result given. Rule as the data show it: active = inhibition above about 30%; inactive = the rest.

SMILES	USP30 inh	USP8 inh	USP10 inh	OTUD3 inh	USP28 block	USP17 block
O=C(COC(=O)c1ccc2[nH]c3c(c2c1)CCCC3)Nc1ccc2c(c1)OCO2	42.1*	40.8*	13.1	7.5	18.7	66.3*
O=C(C1CC1)N1CCCn2nc(-c3cccnc3)cc2C1	-41.4	-5.0	-5.2	-15.8	-11.6	-12.3
COc1ccc(C(=O)NCCc2c[nH]c3ccccc23)cc1[N+](=O)[O-]	3.5	-70.6	-2.8	10.3	39.5*	-11.1
CS(=O)(=O)c1ccccc1C(=O)NCCC(c1ccccc1)c1ccccc1	21.4	-1.5	0.0	0.1	2.6	-0.6
c1ccc(-c2nnc3ccc(SCc4ccccn4)nn23)cc1	24.3	-133.4	5.3	16.2	31.3*	0.4
O=C(/C=C/c1ccc2c(c1)OCO2)Nc1nc2n(n1)C(c1ccccc1)CC(=O)N2 (centres undefined)	-45.6	61.9*	21.7	-3.2	-14.5	-9.6
COc1c(O)cc2cc(C)oc(=O)c2c1O	35.8*	6.5	3.4	18.7	7.9	6.6
O=C1COc2ccc(C(=O)COC(=O)c3ccccc3O)cc2N1	-33.9	-2.6	-1.3	-2.8	-9.5	36.1*
CCOC(=O)c1noc2nc(C)nc(N3CCCC3)c12	5.4	3.9	1.5	10.0	-5.5	-0.1
Cn1c(CC2CCN(C(=O)Nc3cc(F)cc(F)c3)C2)nc2cccnc21 (centres undefined)	-24.8	-47.6	-2.9	-9.9	-8.8	-19.6
CCc1ccc(C(C)NC(=O)C2CCN(c3ccc4nncn4n3)CC2)cc1 (centres undefined)	8.9	3.3	0.7	14.3	54.1*	6.8
COc1ccc(C(C)NC(=O)c2cnc(-c3ccccc3)nc2-c2ccncc2)cc1 (centres undefined)	i	5.3	-8.5	-185.0	-125.7	40.2*
COc1ccc(CN(C(=O)c2cccc(-n3cnnn3)c2)C(C(=O)NC(C)(C)C)c2cc(OC)c(OC)c(OC)c2)cc1 (centres undefined)	22.0	14.7	-1.4	3.3	9.1	10.1
CC(C)CN1C[C@@]23CN(C(=O)NCCc4ccccc4)C[C@@H](C[C@@H]2S1(=O)=O)O3	21.3	19.3	-1.6	12.1	5.4	9.9
COc1ccc(-c2cc(N3CCC(NC(=O)c4ccccn4)C3)n[nH]2)cc1 (centres undefined)	18.5	-2.1	1.1	9.8	6.7	4.0
CN1C(=O)N(CC(=O)N2CCCC2c2cncc(-n3ccnc3)n2)C(=O)C12CCCCC2 (centres undefined)	16.7	35.6*	0.0	9.1	6.0	11.2
Nc1c(-c2nc(-c3ccc(F)cc3)no2)nnn1-c1ccccc1F	-0.4	34.8*	1.1	1.4	-5.7	5.4
O=C(NC1CCCC1)C(c1ccncc1)N(C(=O)c1ccco1)c1ccc2c(c1)OCCO2 (centres undefined)	4.6	48.5*	-5.6	3.6	6.2	25.3
COc1cc2oc(=O)c(CC(=O)N[C@@H](Cc3c[nH]c4ccccc34)C(=O)O)c(C)c2cc1OC	-3.6	-4.2	1.5	-0.2	-3.1	nt
O=C1CO[C@H](c2ccc(NC(=O)c3cc(F)cc(F)c3)cc2)[C@@H](CO)N1	19.3	5.4	0.2	-1.6	1.6	23.6
Cc1ccc(NC(=O)c2nnc(C3CCCN3C(=O)C3CCC3)s2)cc1 (centres undefined)	33.2*	-46.9	2.2	21.3	15.5	13.5
Cc1cc(NC(=O)Cn2c(C)cc(-c3nnc(C4CC4)o3)c2C)ccc1F	43.8*	-0.4	-1.9	0.7	29.8	34.5*
Cc1cccc(-n2nnc(-c3nc(-c4ccc(Cl)cc4)no3)c2N)c1	-11.8	11.7	-2.4	-10.6	-13.7	-7.8
O=C(c1ccc(F)cc1)N1CCN(c2ncnc3c2nnn3Cc2ccccc2)CC1	nt	0.2	0.3	6.4	nt	7.9
NS(=O)(=O)c1ccc(CNS(=O)(=O)c2ccc(-c3ccccn3)s2)cc1	60.3*	2.4	5.4	12.0	23.7	nt
COc1ccc(CC(=O)N2CCC(Nc3cccnc3)C2)cc1 (centres undefined)	-132.5	-3.8	-4.9	-21.7	-19.0	41.9*
Cc1noc(-c2ccc3nnc(CC(=O)Nc4ccc(C)c(C)c4)n3c2)n1	18.5	4.6	-2.9	4.7	-0.1	13.7
